TDP1 cell CPT: growth inhibition of DT40 Tdp1-/-;hTDP1 cells with camptothecin (screen for TDP1 inhibitors) | chicken DT40 Tdp1-/-;hTDP1 cells + 20 nM CPT, ATP luminescence, 48 h | Potency, µM (doses to about 46.2 µM), inactives show at the highest dose activity change, negative = growth inhibition, most hits filed as inhibitors | 12% of 420,000 active | AID 686979; note: potency is the fitted concentration of half-maximal effect; nearly all actives have a fitted effect of over 55% in size
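Chicken DT40 Tdp1-/- cells stably complemented with human TDP1 were seeded at 400 cells/well in medium containing 20 nM camptothecin, exposed to pin-transferred compounds, and grown at 37 °C for at least 48 hr. Viability was read as ATP luminescence.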
HT1080-NT tox: kills 2HG-producing HT-1080-NT fibrosarcoma cells. HT-1080-NT fibrosarcoma viability, CellTiter-Glo ATP luminescence, 48 h. Potency, µM (series often up to 46.1 µM), for inactives: at the top dose activity, negative = less viability, most hits filed as cytotoxic. 1.6% of 360,000 active;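 note: NT is the 2HG producing partner of a matched IDH1 knockdown line; potency is the fitted concentration of half-maximal effect; 0% = DMSO-treated cells and -100% = media-only wells without cells; nearly all actives have a fitted effect of over 55% in size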
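A 48-hour cytotoxicity screen used HT-1080-NT cells plated 2 hours before compound delivery. ATP-based CellTiter-Glo luminescence measured viability, normalized to DMSO and no-cell controls.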
HT1080 IDH1KD tx: kills HT-1080 cells with IDH1 knockdown; HT-1080 IDH1 knockdown viability, ATP luminescence, 48 h; 2% of 360,000 active; AID 686971; Potency, µM (highest dose often 46.1 µM), for the others: at the top dose activity, negative = toxicity, most hits filed as cytotoxic;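 note: potency is the fitted concentration of half-maximal effect; 0% = DMSO wells and -100% = cell-free medium wells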
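% activity derives from luminescence (CellTiter-Glo), normalised to DMSO and no-cell wells. HT-1080-IDH1KD cells, 750/well, had 48 h compound exposure at 37 °C.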
TDP1 cell noCPT: qHTS for Inhibitors of human tyrosyl-DNA phosphodiesterase 1 (TDP1): qHTS in cells in absence of CPT | DT40 Tdp1-/- hTDP1 cells, no CPT, ATP luminescence, 48 h | Potency, µM (series often up to 46.2 µM), inactives show at the top dose activity change, negative = growth inhibition, hits mostly inhibitors | 15% of 420,000 active | AID 686978, 2013; note: potency is the fitted concentration of half-maximal effect; nearly all actives have a fitted effect of over 55% in size
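Luminescent ATP content (CellTiter-Glo) served as the growth readout. Knockout chicken DT40 cells expressing human TDP1 were exposed to compounds without camptothecin for a minimum 48 hr at 37 °C.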
IL-1B inflam inh: inhibitors of inflammasome signaling (IL-1 beta secretion); THP-1 LPS/ATP IL-1B secretion, AlphaLISA, 16 h; active compounds read low; 4.7% of 360,000 active; activity change, % at 57.5 µM; AID 743279; in the data active = activity change below about -50%; inconclusive = mostly about -30% to -49%
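THP-1 cells pretreated 1 hr with compounds (up to 57.5 uM final), then stimulated with LPS (250 ng/mL final) plus ATP (1.25 mM final); secreted IL-1B measured by AlphaLISA after 16 hr, decreased signal indicating inhibition.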
ELG1 repair inh: inhibitors of ELG1-dependent DNA repair in HEK293T cells | Potency, µM (highest dose often 46.1 µM), for the others: at the top dose activity change, negative = inhibition, hits mostly inhibitors | 2.3% of 330,000 active | HEK293T ELG1-luciferase reporter, luminescence, 16 h; DNA damage induced by 5-fluorouridine; note: potency is the fitted concentration of half-maximal effect; nearly all actives have a fitted effect of over 55% in size
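Quantitative HTS, concentration-response format. 2,000 cells/well co-treated with 5-fluorouridine and compound, 16 hr in 5% CO2 at 37 °C; ONE-Glo luminescence read after 30 min.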
Numbers without * were called inactive; i = inactive; ? = inconclusive; / = no result given; [ ] = another dose, or the depositor's remark. In the library only some 19% were active in any assay of this set; here they are far more common. Unless noted, calls come from the whole dose curve; as a rule, active = well fitted curve in the direction sought with a large enough effect; inconclusive = small, poorly fitted or top-dose-only effect, or another doubt; inactive = no such curve, though single readings can be large; an effect the other way counts as inactive or inconclusive. Unless noted, % is set by controls: 0 for no effect and ±100 for the full control effect.

SMILES	TDP1 cell CPT	HT1080-NT tox	HT1080 IDH1KD tx	TDP1 cell noCPT	IL-1B inflam inh	ELG1 repair inh
COCC(C)n1c(C)cc(C(=O)CSc2nc(C)c(C)c(C)n2)c1C (stereo not drawn)	?	2.2%	0.4%	14.6µM*	-12.8	-22.0%
Cc1ccc(NC(=O)C2CCCN(c3nnc(-n4c(C)ccc4C)s3)C2)c(C)c1 (stereo not drawn)	?	/	/	16.4µM*	/	/
Cc1cc(N2CCN(C)CC2)nc2ccc(NC(=S)N3CCN(c4ccccn4)CC3)cc12	-26.6%	16.4µM*	?	?	?	?
CCOc1ccc(CNC(=O)CCS(=O)(=O)c2cc3c(cc2Cl)NC(=O)CO3)cc1OC	9.3%	/	/	-1.8%	/	/
CC(Oc1ccc(F)cc1)C(=O)Nc1ccccc1N1CCCCC1 (stereo not drawn)	?	-5.2%	-1.3%	16.4µM*	-11.8	1.4%
CC(C)(C)C(=O)Nc1ccc(/C=C/C(=O)c2ccco2)cc1	?	?	23.1µM*	?	-102.0*	?
Cc1cc(C)nc(SCC(=O)Nc2sc3c(c2C#N)CCC(C)C3)n1 (stereo not drawn)	20.6µM*	-3.1%	-14.3%	14.6µM*	39.9	/
O=C(Nc1ccc2c(c1)OCCO2)C(CCc1ccccc1)N1CCC(Cc2ccccc2)CC1 (stereo not drawn)	?	-2.5%	-20.9%	16.4µM*	-7.9	/
CCOc1ccc(OCC)c(NC(=O)c2nnn(CC(=O)Nc3cc(Cl)ccc3OC)c2N)c1	-14.5%	/	/	-18.8%	/	/
CC1(C)CC[C@]2(C(=O)O)[C@H](O)C[C@]3(C)C(=CCC4[C@@]5(C)C[C@H](O)[C@H](O)[C@@](C)(CO)C5CC[C@]43C)[C@@H]2C1 (stereo partly drawn)	10.2%	-0.8%	-3.4%	-5.2%	35.7	9.8%
CSc1nnc(CCNS(=O)(=O)c2ccccc2Br)n1C	-0.4%	13.7%	11.8%	-10.6%	33.7	16.6%
CCOc1ccc(Br)cc1CNCCSc1nnnn1-c1ccccc1	18.4µM*	/	/	?	/	/
CCOc1ccc(-c2cccc(NC(=O)c3ccco3)c2)nn1	?	7.2%	6.9%	20.6µM*	7.8	-6.2%
CCCCN(C)S(=O)(=O)c1ccc(C(=O)Nc2sc3c(c2C(=O)OCC)CCN(C(C)C)C3)cc1	8.2µM*	/	/	5.8µM*	/	/
CCc1nn2c(=O)cc(COC(=O)c3cccs3)nc2s1	-15.8%	/	/	-1.7%	/	/
O=C(CSc1nn(-c2ccc(Cl)cc2)c(=S)s1)N1CCN(C(=O)c2ccco2)CC1	2.5%	-23.3%	-4.0%	-24.5%	-1.4	?
CCOC(=O)C1=C(C)N=c2s/c(=C\c3ccc(O)c([N+](=O)[O-])c3)c(=O)n2C1c1ccccc1OC (stereo not drawn)	-16.8%	?	-4.3%	18.4µM*	61.1	-28.5%
COc1ccc(C2=Nc3ccccc3N(C(=O)c3ccncc3)C2C(=O)NC(C)C)cc1 (stereo not drawn)	?	1.7%	8.5%	-28.5%	12.6	/
CCC1(C)Cc2c(sc3nc(SC)n(Cc4ccccc4)c(=O)c23)CO1 (stereo not drawn)	13µM*	4.5%	-0.6%	13µM*	-5.0	?
NS(=O)(=O)c1ccc(CCNCc2ccccc2OCc2ccc(Cl)cc2)cc1	23.1µM*	23.1µM*	14.6µM*	?	-80.5*	-16.3%
CC(=O)Nc1ccc(NC(=O)C(C)OC(=O)CNS(=O)(=O)c2ccc(Br)cc2Cl)cc1 (stereo not drawn)	-12.6%	-0.7%	-3.5%	23.1µM*	i	0.0%
CCN(CC)C(=O)[C@H]1C[C@H](CC(=O)NCCCn2ccnc2)C(=O)N2CCc3c([nH]c4cc(-c5ccco5)ccc34)[C@]12C	3.8%	-0.8%	-0.6%	?	2.3	13.4%
C/C(=N\NC(=O)c1cc(-c2ccc(C)s2)[nH]n1)c1ccco1	?	-4.7%	-4.4%	18.4µM*	-5.7	?
COc1ccc(-n2nc(C(=O)NCC(=O)N3CCCC3)c3ccccc3c2=O)cc1Cl	-16.1%	17.3%	-1.7%	?	-8.5	-3.6%
COc1cccc(CN(C)CCCn2ccc(NC(=O)OCc3ccccc3)nc2=O)c1	?	1.7%	-1.0%	-29.9%	-13.8	/
SMILES	TDP1 cell CPT	HT1080-NT tox	HT1080 IDH1KD tx	TDP1 cell noCPT	IL-1B inflam inh	ELG1 repair inh
O=C(CCN1C(=O)S/C(=C/c2ccc(Cl)cc2)C1=O)N1CCOCC1	11.6µM*	0.0%	6.9%	16.4µM*	13.0	5.8%
COc1ccc2cc(C(N)=O)c(=Nc3ccc(C)cc3)oc2c1	-17.3%	13.7%	24.5%	8.2µM*	-1.5	?
Cc1ccc(C2CC(c3cccc(C)c3)n3ncnc3N2)cc1 (stereo not drawn)	14.6µM*	-9.2%	-3.0%	?	-10.3	-2.6%
O=C(CSc1nnc(-c2ccc(F)cc2)c2ccccc12)Nc1ccccc1	?	-10.1%	-18.6%	?	-61.4*	0.8%
CC(=O)c1cc(-c2ccc(F)cc2)n(CC(=O)NCc2cccs2)c1C	?	?	?	?	1.7	2.4%
O=C(NCC(c1ccc2c(c1)OCO2)N1CCOCC1)c1ccccc1 (stereo not drawn)	-23.1%	/	/	?	/	/
CSCCC(C(=O)Nc1c(C)cccc1C)N1CCN(c2ccc(C(F)(F)F)cn2)CC1 (stereo not drawn)	-4.5%	0.1%	8.4%	-26.1%	4.8	/
CN1C(C(=O)NCCc2cccs2)CC2Cn3c(nc4cc(Cl)c(Cl)cc43)C21 (stereo not drawn)	?	7.3%	2.6%	?	-6.5	-9.3%
CSc1ccc(CCNC(=O)CN2C(=O)CCSc3ccccc32)cc1	6.1%	3.6%	-7.7%	?	-2.6	-3.3%
O=S(Cc1ccccc1)CC(O)(c1ccc(Cl)cc1)c1ccc(Cl)cc1 (stereo not drawn)	?	?	?	?	-59.3*	-27.7%
COc1ccc(OC)c(C2Nc3c(Cl)ccc(C(=O)O)c3C3C=CCC32)c1 (stereo not drawn)	?	?	?	?	-57.4*	-1.1%
Cc1coc2c(C)c3oc(=O)c(CCC(=O)NCCCn4ccnc4)c(C)c3cc12	?	-0.2%	-6.2%	?	?	12.3%
Cc1ccc(Cn2nnc3c(=O)[nH]c(C4CCCN(C(=O)Nc5ccc(F)cc5)C4)nc32)cc1 (stereo not drawn)	?	-1.5%	-13.3%	18.4µM*	8.7	16.4µM*
